Pemphigus Ab inh: human desmoglein-3 autoantibody binding inhibition. DSG3-coupled beads, scFv-anti-DSG3-GFP binding, flow cytometry; active compounds read low. binding (percent of control), % at 10 µM. 310,000 compounds, 0.48% hits. AID 588358;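 active = binding more than 3 SD below its plate's average and above zero; inconclusive = below that plate limit but binding exactly zero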;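 also: hits lower antibody fragment binding to DSG3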
PAFAH1B3 FP inh: inhibitors of human PAFAH1B3; Q15102; recombinant PAFAH1B3, FP-rhodamine probe, fluorescence polarization; inhibition, % at 3.39 µM; 340,000 compounds, 0.28% hits;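 active = inhibition above the screen-wide average of all tested compounds plus 3 SD, cut at about 25% in these data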;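 also: 0% = enzyme with DMSO only and 100% = wells lacking PAFAH1B3 protein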
Target sequence (Q15102 whole entry, looked up): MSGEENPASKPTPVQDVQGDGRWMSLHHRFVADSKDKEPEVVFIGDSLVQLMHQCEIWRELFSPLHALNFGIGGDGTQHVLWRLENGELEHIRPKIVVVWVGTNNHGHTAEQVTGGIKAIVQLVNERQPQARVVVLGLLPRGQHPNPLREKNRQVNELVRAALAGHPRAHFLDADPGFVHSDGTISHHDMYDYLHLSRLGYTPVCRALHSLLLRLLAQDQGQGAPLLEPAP
PAFAH1B2 inh: blocks human PAF acetylhydrolase 1b catalytic subunit 2 | recombinant PAFAH1B2, FP-rhodamine activity probe, fluorescence polarization | inhibition, % at 3.39 µM | 340,000 compounds, 1.2% hits | AID 492953;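 active = inhibition above the mean of all tested compounds plus 3 SD, cut at about 24% in these data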;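 also: 0% = enzyme with DMSO and 100% = wells lacking PAFAH1B2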
Target sequence (P68402 whole entry, looked up): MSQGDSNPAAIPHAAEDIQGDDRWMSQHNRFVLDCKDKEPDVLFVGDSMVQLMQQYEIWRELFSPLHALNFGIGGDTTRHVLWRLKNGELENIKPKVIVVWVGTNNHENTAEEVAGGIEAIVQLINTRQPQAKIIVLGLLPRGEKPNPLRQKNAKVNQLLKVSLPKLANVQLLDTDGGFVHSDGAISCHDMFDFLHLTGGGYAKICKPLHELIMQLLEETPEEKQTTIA
PAFAH2 inh: PAFAH2 (human) inhibition; Q99487; recombinant PAFAH2, FP-rhodamine activity probe, fluorescence polarization; inhibition, % at 3.39 µM; 340,000 compounds, 0.99% hits;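 active = inhibition above the mean over all tested compounds plus 3 SD, cut at about 30% in these data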;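 also: inhibitors block probe labeling of enzyme so polarization drops; 0% = enzyme with DMSO and 100% = wells lacking PAFAH2 protein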
pPAFAH inh: pPAFAH (human) enzyme inhibition | 330,000 compounds, 1.5% hits | AID 463082 | recombinant pPAFAH, FP-rhodamine probe fluorescence polarization | inhibition, % at 3.39 µM;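 active = inhibition above the mean inhibition across the screen plus 3 SD, cut at about 25% in these data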;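 also: inhibitors block binding of the rhodamine activity-based probe so polarization drops; 0% = enzyme with DMSO and 100% = wells lacking pPAFAH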
PfM18AAP inh-1: PfM18AAP enzyme inhibition; 290,000 compounds, 1.2% hits; recombinant PfM18AAP, H-Glu-NHMec fluorogenic cleavage; AID 1822; inhibition, % at 7.35 µM;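 active = inhibition above the campaign mean inhibition over all tested compounds plus 3 SD, cut at about 28% in these data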;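 also: 0% = plate median of test compound wells and 100% = 2 mM ZnCl2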
PfM18AAP inh-2: confirmation of Plasmodium falciparum M18 aspartyl aminopeptidase inhibitors. recombinant PfM18AAP, H-Glu-NHMec fluorogenic cleavage. shares compounds with PfM18AAP inh-1. 2,400 compounds, 28% hits. inhibition, % at 7.35 µM;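 active = mean inhibition over replicate wells above the hit cutoff set for the earlier primary screen, cut at about 29% in these data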;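 also: 0% = median of test compound wells and 100% = 2 mM ZnCl2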
CTSL1 confirm: Cathepsin L (human) inhibition, confirmation. 2,400 tested, under 10 active. shares compounds with PfM18AAP inh-1. purified cathepsin L1, Z-Leu-Arg-MCA fluorescence. inhibition, % at 5.96 µM;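 active = average inhibition across replicates above the hit cutoff set in the earlier primary screen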;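 also: 0% = median of test compound wells and 100% = Z-Phe-Ala-diazomethylketone 1 µM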
Starred values were filed as active, the others as inactive; ? = inconclusive; nt = no result given. Compounds with a hit are over-represented: about 3.8% of the library has one in this group of screens.

SMILES	Pemphigus Ab inh	PAFAH1B3 FP inh	PAFAH1B2 inh	PAFAH2 inh	pPAFAH inh	PfM18AAP inh-1	PfM18AAP inh-2	CTSL1 confirm
Cc1cc(/C=N/Nc2ccc([N+](=O)[O-])cn2)c(C)n1-c1ccccc1	90	5	2	-9	14	51*	-20	3
Cc1cc2c(cc1C)C(c1ccccc1OC(C)C)CC(=O)N2 (centres undefined)	95	8	-1	1	0	3	nt	nt
N#C/C(=C\c1ccc(O)c(O)c1)C(=O)N1CCCC1	99	11	7	5	8	56*	21	3
O=c1c2ccccc2c(/C=N/n2cnnc2)c(O)n1-c1ccccc1	89	22	0	5	3	65*	72*	1
CC1CCCN(C(=O)c2cc(S(=O)(=O)N3CCCCC3)c[nH]2)C1 (centres undefined)	103	12	-2	8	5	1	nt	nt
Cc1ccc(S(=O)(=O)Oc2ccc(/C=N/NC(=O)c3nn(C)cc3Cl)cc2)cc1	105	0	21	-1	-4	-2	nt	nt
CCN1C(C)=C(C)S/C1=C1\SC(=S)N(N)C1=O	97	4	6	1	0	76*	-20	2
COc1ccc(NC(=O)CCOc2ccc(C)cc2)c(OC)c1	91	5	-1	9	-5	9	nt	nt
Cc1nc(Nc2ccc(F)cc2)nc(Nc2ccc(F)cc2)c1[N+](=O)[O-]	97	5	-1	-6	3	17	nt	nt
Cc1ccc(N=C(NO)c2nonc2N)c(C)c1	nt	1	-4	-4	0	34*	6	0
CC(=O)Nc1cccc(C(=O)NN2C(=O)NC3(CCC(C)CC3)C2=O)c1 (centres undefined)	107	nt	nt	nt	nt	nt	nt	nt
COc1ccc(C(=O)NCCCNC(=O)c2cnccn2)cc1	93	6	-2	17	5	0	nt	nt
COc1ccc(CN(C)CC(=O)Nc2c(C)cccc2C)c(OC)c1	122	-4	-3	2	1	-7	nt	nt
COc1cc(C(=O)N(C)CCOc2ccc(C)cc2)ccc1OC1CCN(C(C)=O)CC1	107	9	3	7	4	0	nt	nt
Cc1ccccc1NC(=S)c1ccc2ccccc2n1	79*	2	3	1	2	41*	-24	3
C=CCN=c1scc(C)n1/N=C/c1ccc(O)c(O)c1	104	12	6	10	34*	57*	40*	9
Cc1ccc(NCC(=O)N/N=C/c2cc(O)ccc2[N+](=O)[O-])cc1	103	nt	nt	nt	30*	21	nt	nt
COc1ccc(-c2cn(-c3ccc(C)c(Cl)c3)c(=S)[nH]2)cc1OC	95	15	7	-1	4	22	nt	nt
O=C(Nc1cccc(S(=O)(=O)NC2=NCCC2)c1)c1ccc(C(F)(F)F)cc1	131	0	5	-1	4	nt	nt	nt
COc1cc(CC(=O)N(c2ccccc2)c2nc(C)cs2)cc(OC)c1OC	102	12	-2	-6	3	3	nt	nt
CCOC(=O)NC(=O)COC(=O)c1ccc(Sc2ncn[nH]2)c([N+](=O)[O-])c1	95	10	4	16	1	89*	91*	-6
CCOc1ccc(CCN2C(=O)C(=O)N([C@@H](Cc3ccc(O)cc3)CN3CCC[C@@H]3CN3C(=O)C(=O)NC[C@@H]3Cc3ccccc3)C[C@@H]2Cc2ccccc2)cc1	102	7	-1	1	nt	nt	nt	nt
Cc1cc(/C=C2\Sc3ccccc3N2C)cc(C)[n+]1CC1CCCO1 (centres undefined)	nt	nt	nt	nt	nt	50*	-41	3
CN(C(=O)c1cccc(NC(=O)Cc2cccc(NC(=O)C3CCCN(C(=O)C4CCCCC4)C3)c2)c1)C1CC1 (centres undefined)	106	7	3	0	nt	nt	nt	nt
C/C(=N/NS(=O)(=O)c1cccc([N+](=O)[O-])c1)c1ccncc1	103	3	0	-6	0	44*	4	-4
Cc1cc(/C=N/n2cnnc2)c(C)n1-c1ccc(OCc2ccc(Cl)cc2)cc1	105	-1	7	0	13	17	nt	nt
N/C(=N\OC(=O)CCCc1ccccc1)c1ccccc1	nt	10	11	-1	3	-2	nt	nt

Source: PubChem BioAssay
